Screening data (PubChem)
NadD block = inhibitors of Staphylococcus aureus NadD | purified NadD enzyme, colorimetric absorbance read-out | inhibition, % at 20 µM | 360,000 compounds, 0.78% hits | AID 602399; in the data active = inhibition above about 26%
PHOSPHO1 inh = blocks human PHOSPHO1 phosphatase activity. Q8TCT1. recombinant PHOSPHO1, absorbance phosphatase assay. inhibition, % at 13.3 µM. 290,000 compounds, 1.1% hits. AID 1565; in the data active = inhibition above about 60%
p-CIP stab down = compounds decreasing mouse p/CIP protein stability | decrease of EGFP signal, % at 10 µM | F442A p/CIP-EGFP cells, EGFP fluorescence, 16 h | 290,000 compounds, 0.01% hits | AID 1984;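 active = EGFP signal decrease of at least 30% at 10 µM or well 3 SD below plate mean, unless failing retest; inactive = the rest, including hits failing retest or dose response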
SUMO HTRF inh = inhibitors of human SUMOylation (UBC9); P63279; HTRF SUMOylation assay, SAE1/SAE2 + UBC9, in vitro; inhibition, % at 35 µM; 290,000 compounds, 0.36% hits; AID 2006; in the data active = inhibition above about 50%, passing the limit was not always enough
A number is an active result; ! = repeats disagree. Most compounds without a hit are left out; they make up all but 1.8% or so of the library.

Cc1ccc(N=c2ssnc2Cl)cc1 was read as NadD block inactive, PHOSPHO1 inh 101, p-CIP stab down inactive and SUMO HTRF inh inactive.
`COc1ccc(-c2[nH]ncc2CN2CCN(c3ccccn3)CC2)c(OC)c1` gave NadD block inactive, PHOSPHO1 inh 60.1, p-CIP stab down inactive and SUMO HTRF inh inactive.
For CCC1CCCCN1S(=O)(=O)c1ccc(C(=O)Nc2nnc(-c3cccs3)o2)cc1 (centres undefined) the results were NadD block 42, PHOSPHO1 inh inactive, p-CIP stab down inactive and SUMO HTRF inh inactive.
For O=C1NC[C@H](CCCCN2C[C@H](Cc3ccc(O)cc3)N(CCc3ccc(O)cc3)C(=O)C2=O)N(Cc2ccccc2)C1=O the results were NadD block inactive.
O=S(=O)(N=C1C=CC(=NS(=O)(=O)c2ccccc2)c2ccccc21)c1ccccc1 was read as NadD block 33.
CCOc1ccccc1NC(=O)C1CCCCN1S(=O)(=O)c1ccccc1 (centres undefined) was read as NadD block inactive.
`O=C(CN1C(=O)C2CCCCC2C1=O)Nc1nc(-c2ccccn2)cs1` (centres undefined) gave NadD block inactive, PHOSPHO1 inh 70.9, p-CIP stab down inactive and SUMO HTRF inh inactive.
Screening Cc1noc(C)c1C(=O)N1CCC1(C)C(=O)NS(=O)(=O)c1cccc(OC(F)F)c1 (centres undefined) returned NadD block inactive.
`CN1CCN(c2ccc(CNC(=O)c3ccc(-c4ccc(F)c(F)c4)c4ccoc34)cc2)CC1` gave NadD block inactive.
Cc1cc(NC(=O)c2ccc(Cl)cc2)c(C)cc1O was read as NadD block inactive, PHOSPHO1 inh inactive, p-CIP stab down inactive and SUMO HTRF inh inactive.
Screening O=C(OCc1ccccc1)N1CCCC2CC1c1ccccc12 (centres undefined) returned NadD block inactive.
Screening O=c1[nH]n2c(=O)c3c([nH]c2c1N=Nc1cccc(Cl)c1)CCCC3 returned NadD block inactive, PHOSPHO1 inh 76, p-CIP stab down inactive and SUMO HTRF inh inactive.
CC(=O)N1CCc2cc(S(=O)(=O)CCC(=O)NCCc3ccc(Cl)cc3)ccc21 was read as NadD block inactive, PHOSPHO1 inh 64.9, p-CIP stab down inactive and SUMO HTRF inh inactive.
For COc1cccc(/C=C2/SC(=S)N(CC(=O)Nc3nnc(C)s3)C2=O)c1 the results were NadD block 39.4, PHOSPHO1 inh inactive, p-CIP stab down inactive and SUMO HTRF inh inactive.
For O=C(CSc1nnc(-c2ccncc2)o1)N1CCCCCC1 the results were NadD block inactive, PHOSPHO1 inh 67.6, p-CIP stab down inactive and SUMO HTRF inh inactive.
Screening O=[N+]([O-])c1cc(CN2CCN(c3ccccc3)CC2)c(O)c2ncccc12 returned NadD block 71.2, PHOSPHO1 inh inactive, p-CIP stab down inactive and SUMO HTRF inh inactive.
`CNc1ncnc2c1ncn2[C@H]1CN(Cc2ccc(-c3ccccc3)cc2)C[C@@H](CO)O1` gave NadD block inactive.
For O=C1/C(=C\c2ccccn2)SC(=S)N1Nc1ncc(C(F)(F)F)cc1Cl the results were NadD block inactive, PHOSPHO1 inh inactive, p-CIP stab down inactive and SUMO HTRF inh inactive.
Screening Nc1[nH][nH]c(=O)c1N=Nc1cccc(Cl)c1 returned NadD block inactive, PHOSPHO1 inh inactive, p-CIP stab down inactive and SUMO HTRF inh inactive.
`COc1ccc(N2C(=O)/C(=C/c3cccs3)NC2=S)cc1` gave NadD block inactive, PHOSPHO1 inh 75, p-CIP stab down inactive and SUMO HTRF inh inactive.
For Cc1ccc(C)n1-c1cc(S(=O)(=O)N2CCOCC2)ccc1N1CCCC1 the results were NadD block 35, PHOSPHO1 inh inactive, p-CIP stab down inactive and SUMO HTRF inh inactive.
Screening O=P(Cc1cccc2ccccc12)(c1ccccc1)c1ccccc1 returned NadD block inactive.
Screening CC(=O)N(Cc1cccnc1)c1cccc(-c2nc3ccccc3s2)c1 returned NadD block inactive, PHOSPHO1 inh 65.6, p-CIP stab down inactive and SUMO HTRF inh inactive.
CCC(=S)/C=C1\Sc2ccccc2N1CCCS(=O)(=O)O was read as NadD block inactive, PHOSPHO1 inh 64.4, p-CIP stab down inactive and SUMO HTRF inh inactive.
For CC(C)(C)N1C(=O)Cc2c1nc(N)c1c(N)nc(N3CCCCC3CO)c(C#N)c21 (centres undefined) the results were NadD block 36.6, PHOSPHO1 inh inactive, p-CIP stab down inactive and SUMO HTRF inh 100.1.
Screening COc1ccc2[nH]cc(C(=O)CNc3nc(C)cs3)c2c1 returned NadD block inactive, PHOSPHO1 inh 88.9, p-CIP stab down inactive and SUMO HTRF inh inactive.
For C[C@@H]1CN([C@@H](C)CO)C(=O)CCCn2nncc2CO[C@H]1CN(C)S(=O)(=O)c1ccc(C#N)cc1 the results were NadD block inactive.
Cc1nnc(NC(=O)c2ccc(S(=O)(=O)N3CCCCCC3)cc2)o1 was read as NadD block inactive, PHOSPHO1 inh 63, p-CIP stab down inactive and SUMO HTRF inh inactive.
